Assay results reported in the supplement of paper PMC4466140.

How the values were obtained:
Test in all cases: SPOT peptide array binding signal intensity (averaged, normalized) (arbitrary units (background-subtracted, floor 0; scale differs between SH3 domains)); higher = stronger binding of the SH3 domain to the peptide
AgAbp1 = biological target: AgAbp1
Summary of the method: (§1)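 GST-fused SH3 domains from four yeast species were expressed in E. coli BL21(DE3), purified on glutathione Sepharose and incubated at 10 μg/ml overnight at 4°C in TBS-based blocking buffer on cellulose membranes carrying synthetic 15-mer peptides, with cysteines replaced by serines. Bound protein was detected with anti-GST antibody, an HRP anti-mouse secondary and luminol, then imaged and quantified with Genespotter. Binding signal is the normalized, background-subtracted spot intensity averaged over replicates, in arbitrary units that differ between domains.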

AgBbc1 = biological target: AgBbc1
Summary of the method: as §1

AgBem1-D1 = biological target: AgBem1-D1
Summary of the method: as §1

AgBzz1-D1 = biological target: AgBzz1-D1
Summary of the method: as §1

AgBzz1-D2 = biological target: AgBzz1-D2
Summary of the method: as §1

AgCyk3 = biological target: AgCyk3
Summary of the method: as §1

AgFus1 = biological target: AgFus1
Summary of the method: as §1

AgHof1 = biological target: AgHof1
Summary of the method: as §1

AgHse1 = biological target: AgHse1
Summary of the method: as §1

AgLsb1 = biological target: AgLsb1
Summary of the method: as §1

AgLsb4 = biological target: AgLsb4
Summary of the method: as §1

AgMyo5 = biological target: AgMyo5
Summary of the method: as §1

AgNbp2 = biological target: AgNbp2
Summary of the method: as §1

AgRvs167 = biological target: AgRvs167
Summary of the method: as §1

AgSho1 = biological target: AgSho1
Summary of the method: as §1

AgSla1-D1-D2 = biological target: AgSla1-D1-D2
Summary of the method: as §1

AgSla1-D3 = biological target: AgSla1-D3
Summary of the method: as §1

CaAbp1-D1 = biological target: CaAbp1-D1
Summary of the method: as §1

CaAbp1-D2 = biological target: CaAbp1-D2
Summary of the method: as §1

CaBbc1 = biological target: CaBbc1
Summary of the method: as §1

CaBem1-D1 = biological target: CaBem1-D1
Summary of the method: as §1

CaBzz1-D1 = biological target: CaBzz1-D1
Summary of the method: as §1

CaBzz1-D2 = biological target: CaBzz1-D2
Summary of the method: as §1

CaCyk3 = biological target: CaCyk3
Summary of the method: as §1

CaFus1 = biological target: CaFus1
Summary of the method: as §1

CaHof1 = biological target: CaHof1
Summary of the method: as §1

CaHse1 = biological target: CaHse1
Summary of the method: as §1

CaLsb1 = biological target: CaLsb1
Summary of the method: as §1

CaLsb4 = biological target: CaLsb4
Summary of the method: as §1

CaMyo5 = biological target: CaMyo5
Summary of the method: as §1

CaNbp2 = biological target: CaNbp2
Summary of the method: as §1

CaRvs167 = biological target: CaRvs167
Summary of the method: as §1

CaRvs167-3 = biological target: CaRvs167-3
Summary of the method: as §1

CaSho1 = biological target: CaSho1
Summary of the method: as §1

CaSla1-D1-D2 = biological target: CaSla1-D1-D2
Summary of the method: as §1

CaSla1-D3 = biological target: CaSla1-D3
Summary of the method: as §1

ScAbp1 = biological target: ScAbp1
Summary of the method: as §1

ScBbc1 = biological target: ScBbc1
Summary of the method: as §1

ScBem1-D1 = biological target: ScBem1-D1
Summary of the method: as §1

ScBzz1-D1 = biological target: ScBzz1-D1
Summary of the method: as §1

ScBzz1-D2 = biological target: ScBzz1-D2
Summary of the method: as §1

ScCyk3 = biological target: ScCyk3
Summary of the method: as §1

ScFus1 = biological target: ScFus1
Summary of the method: as §1

ScHof1 = biological target: ScHof1
Summary of the method: as §1

ScHse1 = biological target: ScHse1
Summary of the method: as §1

ScLsb1 = biological target: ScLsb1
Summary of the method: as §1

ScLsb2 = biological target: ScLsb2
Summary of the method: as §1

ScLsb3 = biological target: ScLsb3
Summary of the method: as §1

ScLsb4 = biological target: ScLsb4
Summary of the method: as §1

ScMyo3 = biological target: ScMyo3
Summary of the method: as §1

ScMyo5 = biological target: ScMyo5
Summary of the method: as §1

ScNbp2 = biological target: ScNbp2
Summary of the method: as §1

ScPex13 = biological target: ScPex13
Summary of the method: as §1

ScRvs167 = biological target: ScRvs167
Summary of the method: as §1

ScSho1 = biological target: ScSho1
Summary of the method: as §1

ScSla1-D1-D2 = biological target: ScSla1-D1-D2
Summary of the method: as §1

ScSla1-D3 = biological target: ScSla1-D3
Summary of the method: as §1

SpAbp1-D1 = biological target: SpAbp1-D1
Summary of the method: as §1

SpBbc1 = biological target: SpBbc1
Summary of the method: as §1

SpBzz1-D1 = biological target: SpBzz1-D1
Summary of the method: as §1

SpBzz1-D2 = biological target: SpBzz1-D2
Summary of the method: as §1

SpCyk3 = biological target: SpCyk3
Summary of the method: as §1

SpHof1 = biological target: SpHof1
Summary of the method: as §1

SpHof1-2 = biological target: SpHof1-2
Summary of the method: as §1

SpHof1-3 = biological target: SpHof1-3
Summary of the method: as §1

SpHse1 = biological target: SpHse1
Summary of the method: as §1

SpLsb1 = biological target: SpLsb1
Summary of the method: as §1

SpLsb4 = biological target: SpLsb4
Summary of the method: as §1

SpMyo1 = biological target: SpMyo1
Summary of the method: as §1

SpNbp2 = biological target: SpNbp2
Summary of the method: as §1

SpPex13 = biological target: SpPex13
Summary of the method: as §1

SpRvs167 = biological target: SpRvs167
Summary of the method: as §1

SpSla1-D1-D2 = biological target: SpSla1-D1-D2
Summary of the method: as §1

SpSla1-D3 = biological target: SpSla1-D3
Summary of the method: as §1

## PSTMDFPKLPSFQNS
AgAbp1
  SPOT peptide array binding signal intensity: 3
AgBbc1
  SPOT peptide array binding signal intensity: 10.5
AgBem1-D1
  SPOT peptide array binding signal intensity: 88.5
AgBzz1-D1
  SPOT peptide array binding signal intensity: 13
AgBzz1-D2
  SPOT peptide array binding signal intensity: ≤ 0
AgCyk3
  SPOT peptide array binding signal intensity: ≤ 0
AgFus1
  SPOT peptide array binding signal intensity: 347
AgHof1
  SPOT peptide array binding signal intensity: 63.2
AgHse1
  SPOT peptide array binding signal intensity: 198
AgLsb1
  SPOT peptide array binding signal intensity: 0.5
AgLsb4
  SPOT peptide array binding signal intensity: 6
AgMyo5
  SPOT peptide array binding signal intensity: 13.5
AgNbp2
  SPOT peptide array binding signal intensity: 179
AgRvs167
  SPOT peptide array binding signal intensity: 3.5
AgSho1
  SPOT peptide array binding signal intensity: 376
AgSla1-D1-D2
  SPOT peptide array binding signal intensity: ≤ 0
AgSla1-D3
  SPOT peptide array binding signal intensity: 0.5
CaAbp1-D1
  SPOT peptide array binding signal intensity: 0.5
CaAbp1-D2
  SPOT peptide array binding signal intensity: 43.5
CaBbc1
  SPOT peptide array binding signal intensity: 34.5
CaBem1-D1
  SPOT peptide array binding signal intensity: 54
CaBzz1-D1
  SPOT peptide array binding signal intensity: 85
CaBzz1-D2
  SPOT peptide array binding signal intensity: 57.5
CaCyk3
  SPOT peptide array binding signal intensity: 8
CaFus1
  SPOT peptide array binding signal intensity: 1020
CaHof1
  SPOT peptide array binding signal intensity: 1
CaHse1
  SPOT peptide array binding signal intensity: 156
CaLsb1
  SPOT peptide array binding signal intensity: 0.5
CaLsb4
  SPOT peptide array binding signal intensity: 390
CaMyo5
  SPOT peptide array binding signal intensity: 95.5
CaNbp2
  SPOT peptide array binding signal intensity: 340
CaRvs167
  SPOT peptide array binding signal intensity: 33.3
CaRvs167-3
  SPOT peptide array binding signal intensity: 6.5
CaSho1
  SPOT peptide array binding signal intensity: 1290
CaSla1-D1-D2
  SPOT peptide array binding signal intensity: 136
CaSla1-D3
  SPOT peptide array binding signal intensity: 157
ScAbp1
  SPOT peptide array binding signal intensity: 3
ScBbc1
  SPOT peptide array binding signal intensity: ≤ 0
ScBem1-D1
  SPOT peptide array binding signal intensity: ≤ 0
ScBzz1-D1
  SPOT peptide array binding signal intensity: 2
ScBzz1-D2
  SPOT peptide array binding signal intensity: 10.5
ScCyk3
  SPOT peptide array binding signal intensity: 5
ScFus1
  SPOT peptide array binding signal intensity: 414
ScHof1
  SPOT peptide array binding signal intensity: 88.2
ScHse1
  SPOT peptide array binding signal intensity: 130
ScLsb1
  SPOT peptide array binding signal intensity: 11
ScLsb2
  SPOT peptide array binding signal intensity: ≤ 0
ScLsb3
  SPOT peptide array binding signal intensity: 184
ScLsb4
  SPOT peptide array binding signal intensity: 140
ScMyo3
  SPOT peptide array binding signal intensity: 28.5
ScMyo5
  SPOT peptide array binding signal intensity: 10.5
ScNbp2
  SPOT peptide array binding signal intensity: 252
ScPex13
  SPOT peptide array binding signal intensity: 221
ScRvs167
  SPOT peptide array binding signal intensity: 11.3
ScSho1
  SPOT peptide array binding signal intensity: 528
ScSla1-D1-D2
  SPOT peptide array binding signal intensity: 60
ScSla1-D3
  SPOT peptide array binding signal intensity: 290
SpAbp1-D1
  SPOT peptide array binding signal intensity: ≤ 0
SpBbc1
  SPOT peptide array binding signal intensity: ≤ 0
SpBzz1-D1
  SPOT peptide array binding signal intensity: 205
SpBzz1-D2
  SPOT peptide array binding signal intensity: 10.5
SpCyk3
  SPOT peptide array binding signal intensity: 1
SpHof1
  SPOT peptide array binding signal intensity: 30.2
SpHof1-2
  SPOT peptide array binding signal intensity: 72.2
SpHof1-3
  SPOT peptide array binding signal intensity: 18
SpHse1
  SPOT peptide array binding signal intensity: 289
SpLsb1
  SPOT peptide array binding signal intensity: ≤ 0
SpLsb4
  SPOT peptide array binding signal intensity: 658
SpMyo1
  SPOT peptide array binding signal intensity: 91.5
SpNbp2
  SPOT peptide array binding signal intensity: 130
SpPex13
  SPOT peptide array binding signal intensity: 38
SpRvs167
  SPOT peptide array binding signal intensity: 59
SpSla1-D1-D2
  SPOT peptide array binding signal intensity: 4
SpSla1-D3
  SPOT peptide array binding signal intensity: 133
